# Tests used:
# Conditions in all cases: treatment time: 24 h
# A549-ACTB-RAB5A [1] = test: lowest phenotypically active concentration; higher = less potent
# How it was run: (§1)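 Live-cell features were measured per well and normalised to solvent control wells after fifteen gene-edited A549, HepG2 and WPMY1 reporter lines had been treated for 24 h at 0.3, 1, 3 or 9 µM in four wells each. A condition was deviating when ≥3 of 4 wells sat beyond the 95th percentile of control Euclidean distances. It was reproducible when the median replicate Pearson correlation exceeded the 95th percentile of non-replicates. Phenotypic activity demanded both.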
# A549-CANX-COX4 [2] = test: as above
# How it was run: as §1
# A549-GM130-SQSTM1 [3] = test: as above
# How it was run: as §1
# A549-TP53BP1-CLTA [4] = test: as above
# How it was run: as §1
# A549-TUBA1B-RELA [5] = test: as above
# How it was run: as §1
# HepG2-TP53BP1-CLTA [6] = test: as above
# How it was run: as §1
# A549-ACTB-RAB5A [7] = test: phenotypically active (imaging signature differs from DMSO and reproducible) at any of 0.3-9 uM (binary (1 = active, 0 = inactive)); higher = active
# How it was run: as §1
# A549-CANX-COX4 [8] = test: as above
# How it was run: as §1
# A549-GM130-SQSTM1 [9] = test: as above
# How it was run: as §1
# A549-TP53BP1-CLTA [10] = test: as above
# How it was run: as §1
# A549-TUBA1B-RELA [11] = test: as above
# How it was run: as §1
# HepG2-ACTB-RAB5A = test: as above
# How it was run: as §1
# HepG2-CANX-COX4 = test: as above
# How it was run: as §1
# HepG2-GM130-SQSTM1 = test: as above
# How it was run: as §1
# HepG2-TP53BP1-CLTA [12] = test: as above
# How it was run: as §1
# HepG2-TUBA1B-RELA = test: as above
# How it was run: as §1
# WPMY1-CANX-COX4 = test: as above
# How it was run: as §1
# WPMY1-GM130-SQSTM1 = test: as above
# How it was run: as §1
# WPMY1-TP53BP1-CLTA = test: as above
# How it was run: as §1
# WPMY1-TUBA1B-RELA = test: as above
# How it was run: as §1
Structure (SMILES),lowest phenotypically active concentration (A549-ACTB-RAB5A [1]),lowest phenotypically active concentration (A549-CANX-COX4 [2]),lowest phenotypically active concentration (A549-GM130-SQSTM1 [3]),lowest phenotypically active concentration (A549-TP53BP1-CLTA [4]),lowest phenotypically active concentration (A549-TUBA1B-RELA [5]),lowest phenotypically active concentration (HepG2-TP53BP1-CLTA [6]),phenotypically active (A549-ACTB-RAB5A [7]),phenotypically active (A549-CANX-COX4 [8]),phenotypically active (A549-GM130-SQSTM1 [9]),phenotypically active (A549-TP53BP1-CLTA [10]),phenotypically active (A549-TUBA1B-RELA [11]),phenotypically active (HepG2-ACTB-RAB5A),phenotypically active (HepG2-CANX-COX4),phenotypically active (HepG2-GM130-SQSTM1),phenotypically active (HepG2-TP53BP1-CLTA [12]),phenotypically active (HepG2-TUBA1B-RELA),phenotypically active (WPMY1-CANX-COX4),phenotypically active (WPMY1-GM130-SQSTM1),phenotypically active (WPMY1-TP53BP1-CLTA),phenotypically active (WPMY1-TUBA1B-RELA)
CNC1CCC2(C)C(=CCC3C2CCC24CN(C)C(C)C2CCC34)C1 (stereo not given) [Isoconessimine],≤ 0.3 µM,9 µM,≤ 0.3 µM,1 µM,≤ 0.3 µM,1 µM,1 (active),1 (active),1 (active),1 (active),1 (active),1 (active),1 (active),1 (active),1 (active),1 (active),1 (active),1 (active),1 (active),1 (active)
CCCCc1oc2ccccc2c1C(=O)c1cc(I)c(OCCN(CC)CC)c(I)c1 [amiodarone],3 µM,9 µM,9 µM,9 µM,3 µM,9 µM,1 (active),1 (active),1 (active),1 (active),1 (active),1 (active),1 (active),1 (active),1 (active),1 (active),1 (active),1 (active),1 (active),1 (active)
c1ccc2c(c1)Cc1c(Nc3ccc4c(c3)OCCO4)n[nH]c1-2,3 µM,3 µM,3 µM,3 µM,3 µM,3 µM,1 (active),1 (active),1 (active),1 (active),1 (active),1 (active),1 (active),1 (active),1 (active),1 (active),1 (active),1 (active),1 (active),1 (active)
COc1cc(/C=C/C(=O)N2CCC=CC2=O)cc(OC)c1OC [Piperlongumine],3 µM,9 µM,3 µM,9 µM,9 µM,9 µM,1 (active),1 (active),1 (active),1 (active),1 (active),1 (active),1 (active),1 (active),1 (active),1 (active),1 (active),1 (active),1 (active),1 (active)
CCC(=O)N1CCN(c2ccc(-n3c(=O)ccc4cnc5ccc(-c6cnc7ccccc7c6)cc5c43)cc2C(F)(F)F)CC1 [Torin 1],≤ 0.3 µM,≤ 0.3 µM,≤ 0.3 µM,≤ 0.3 µM,≤ 0.3 µM,≤ 0.3 µM,1 (active),1 (active),1 (active),1 (active),1 (active),1 (active),1 (active),1 (active),1 (active),1 (active),1 (active),1 (active),1 (active),1 (active)
Cc1cnc(NC(=O)Nc2cc(Br)c(C)cc2OC[C@@H]2CNCCO2)cn1,3 µM,3 µM,3 µM,1 µM,1 µM,1 µM,1 (active),1 (active),1 (active),1 (active),1 (active),1 (active),1 (active),1 (active),1 (active),1 (active),1 (active),1 (active),1 (active),1 (active)
CN(C)c1ccc(C(=O)NCCCCCCC(=O)NO)cc1,≤ 0.3 µM,≤ 0.3 µM,1 µM,≤ 0.3 µM,≤ 0.3 µM,1 µM,1 (active),1 (active),1 (active),1 (active),1 (active),1 (active),1 (active),1 (active),1 (active),1 (active),1 (active),1 (active),1 (active),1 (active)
C[C@@H]1CN(CC(=O)Nc2ccc3c(c2)Cc2cccc(-c4cc(=O)cc(N5CCOCC5)o4)c2S3)C[C@H](C)O1,3 µM,9 µM,3 µM,9 µM,9 µM,3 µM,1 (active),1 (active),1 (active),1 (active),1 (active),1 (active),1 (active),1 (active),1 (active),1 (active),1 (active),1 (active),1 (active),1 (active)
CC(C)(C)c1cnc(CSc2cnc(NC(=O)C3CCNCC3)s2)o1,≤ 0.3 µM,≤ 0.3 µM,≤ 0.3 µM,≤ 0.3 µM,≤ 0.3 µM,≤ 0.3 µM,1 (active),1 (active),1 (active),1 (active),1 (active),1 (active),1 (active),1 (active),1 (active),1 (active),1 (active),1 (active),1 (active),1 (active)
CC[C@]1(O)C[C@@H]2CN(CCc3c([nH]c4ccccc34)[C@@](C(=O)OC)(c3cc4c(cc3OC)N(C=O)[C@H]3[C@@](O)(C(=O)OC)[C@H](OC(C)=O)[C@]5(CC)C=CCN6CC[C@]43[C@@H]65)C2)C1 [vincristine],≤ 0.3 µM,≤ 0.3 µM,≤ 0.3 µM,≤ 0.3 µM,≤ 0.3 µM,≤ 0.3 µM,1 (active),1 (active),1 (active),1 (active),1 (active),1 (active),1 (active),1 (active),1 (active),1 (active),1 (active),1 (active),1 (active),1 (active)
